# From the supplement of paper PMC11001985
# A number with no mark means an inactive call.
# Compound: C#CCNC(=O)CCSSCCC(=O)NCCc1ccc(C=O)c(C=O)c1
# Experiment: lysine labeling ratio R10:1 (500 µM / 50 µM probe), SILAC-ABPP in living cells; higher = lower intrinsic lysine reactivity toward the probe, active = 2 or less
# Details: HeLa; probe concentrations 500 vs 50 µM
# In short: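 An alkyne-tagged lysine probe with a disulfide linker labelled living HeLa cells in PBS at room temperature at either 50 µM or 500 µM, using SILAC light and heavy cells in forward and reverse label swaps. Lysates were mixed, clicked to biotin-azide, trypsin-digested, enriched on neutravidin, DTT-released, alkylated and measured by LC-MS/MS on a TIMS-TOF Pro. Each lysine's R is the filtered median high-probe/low-probe MS1 peptide ratio, combined as the median over forward and reverse replicates, with 20 as the upper limit.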
# UniProt P06756, sequence (P06756 whole entry): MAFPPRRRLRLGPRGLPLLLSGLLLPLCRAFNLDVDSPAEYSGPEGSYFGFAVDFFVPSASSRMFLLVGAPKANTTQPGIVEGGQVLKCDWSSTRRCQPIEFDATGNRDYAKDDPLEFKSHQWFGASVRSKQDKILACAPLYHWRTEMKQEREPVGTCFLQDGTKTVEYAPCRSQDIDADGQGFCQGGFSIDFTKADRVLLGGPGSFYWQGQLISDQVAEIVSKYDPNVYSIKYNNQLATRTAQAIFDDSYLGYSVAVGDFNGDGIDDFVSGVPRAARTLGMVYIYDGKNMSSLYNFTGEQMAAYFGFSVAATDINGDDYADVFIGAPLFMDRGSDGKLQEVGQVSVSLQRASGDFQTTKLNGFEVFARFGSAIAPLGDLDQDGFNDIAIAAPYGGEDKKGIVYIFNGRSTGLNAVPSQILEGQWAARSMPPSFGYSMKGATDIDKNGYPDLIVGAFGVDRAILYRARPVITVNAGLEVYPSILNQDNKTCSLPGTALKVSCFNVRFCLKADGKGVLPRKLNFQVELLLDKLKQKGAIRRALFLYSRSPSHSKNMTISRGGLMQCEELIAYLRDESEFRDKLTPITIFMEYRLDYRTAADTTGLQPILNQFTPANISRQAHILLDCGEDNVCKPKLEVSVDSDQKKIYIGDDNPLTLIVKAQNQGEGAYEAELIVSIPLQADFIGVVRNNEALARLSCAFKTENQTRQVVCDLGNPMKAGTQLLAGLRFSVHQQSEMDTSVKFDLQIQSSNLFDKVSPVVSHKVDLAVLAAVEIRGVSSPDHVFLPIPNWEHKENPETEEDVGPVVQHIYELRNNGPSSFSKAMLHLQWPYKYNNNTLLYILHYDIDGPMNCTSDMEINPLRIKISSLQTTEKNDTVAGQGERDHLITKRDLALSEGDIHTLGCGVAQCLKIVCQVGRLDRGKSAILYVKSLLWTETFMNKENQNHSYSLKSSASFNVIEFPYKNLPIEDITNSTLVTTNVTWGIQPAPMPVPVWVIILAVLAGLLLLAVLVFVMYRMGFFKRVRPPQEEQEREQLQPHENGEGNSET
# UniProt Q99623, sequence (Q99623 whole entry): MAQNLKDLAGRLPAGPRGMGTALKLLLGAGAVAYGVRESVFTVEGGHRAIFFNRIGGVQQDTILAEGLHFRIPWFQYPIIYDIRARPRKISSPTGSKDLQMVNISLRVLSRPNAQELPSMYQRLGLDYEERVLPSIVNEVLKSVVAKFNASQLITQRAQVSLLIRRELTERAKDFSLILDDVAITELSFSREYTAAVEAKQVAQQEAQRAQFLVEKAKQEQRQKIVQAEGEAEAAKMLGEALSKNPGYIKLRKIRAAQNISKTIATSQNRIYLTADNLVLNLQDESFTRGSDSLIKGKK
# UniProt Q13444, sequence (Q13444 whole entry): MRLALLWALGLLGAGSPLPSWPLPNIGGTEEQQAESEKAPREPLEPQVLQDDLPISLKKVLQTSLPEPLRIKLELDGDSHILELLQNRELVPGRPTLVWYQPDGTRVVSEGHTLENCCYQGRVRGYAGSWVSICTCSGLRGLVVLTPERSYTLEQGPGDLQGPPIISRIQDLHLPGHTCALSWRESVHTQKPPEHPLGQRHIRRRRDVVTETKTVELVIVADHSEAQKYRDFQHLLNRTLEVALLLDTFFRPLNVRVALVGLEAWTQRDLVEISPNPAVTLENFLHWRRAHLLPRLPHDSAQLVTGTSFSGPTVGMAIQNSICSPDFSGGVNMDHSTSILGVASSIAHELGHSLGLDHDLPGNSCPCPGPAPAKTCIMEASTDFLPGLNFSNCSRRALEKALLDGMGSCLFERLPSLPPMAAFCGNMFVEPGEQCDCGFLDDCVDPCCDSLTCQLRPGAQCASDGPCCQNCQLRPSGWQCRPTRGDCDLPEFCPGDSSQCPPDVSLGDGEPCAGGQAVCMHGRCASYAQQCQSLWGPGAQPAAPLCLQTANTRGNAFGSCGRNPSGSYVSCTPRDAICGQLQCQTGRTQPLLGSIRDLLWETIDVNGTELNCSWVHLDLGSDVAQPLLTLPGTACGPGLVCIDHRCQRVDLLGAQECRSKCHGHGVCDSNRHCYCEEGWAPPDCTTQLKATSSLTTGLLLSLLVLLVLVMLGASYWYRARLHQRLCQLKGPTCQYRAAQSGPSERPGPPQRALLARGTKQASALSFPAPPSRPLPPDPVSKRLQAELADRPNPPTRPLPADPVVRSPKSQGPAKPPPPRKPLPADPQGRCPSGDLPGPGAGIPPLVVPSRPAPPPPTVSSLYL
# UniProt O00469, sequence (O00469 whole entry): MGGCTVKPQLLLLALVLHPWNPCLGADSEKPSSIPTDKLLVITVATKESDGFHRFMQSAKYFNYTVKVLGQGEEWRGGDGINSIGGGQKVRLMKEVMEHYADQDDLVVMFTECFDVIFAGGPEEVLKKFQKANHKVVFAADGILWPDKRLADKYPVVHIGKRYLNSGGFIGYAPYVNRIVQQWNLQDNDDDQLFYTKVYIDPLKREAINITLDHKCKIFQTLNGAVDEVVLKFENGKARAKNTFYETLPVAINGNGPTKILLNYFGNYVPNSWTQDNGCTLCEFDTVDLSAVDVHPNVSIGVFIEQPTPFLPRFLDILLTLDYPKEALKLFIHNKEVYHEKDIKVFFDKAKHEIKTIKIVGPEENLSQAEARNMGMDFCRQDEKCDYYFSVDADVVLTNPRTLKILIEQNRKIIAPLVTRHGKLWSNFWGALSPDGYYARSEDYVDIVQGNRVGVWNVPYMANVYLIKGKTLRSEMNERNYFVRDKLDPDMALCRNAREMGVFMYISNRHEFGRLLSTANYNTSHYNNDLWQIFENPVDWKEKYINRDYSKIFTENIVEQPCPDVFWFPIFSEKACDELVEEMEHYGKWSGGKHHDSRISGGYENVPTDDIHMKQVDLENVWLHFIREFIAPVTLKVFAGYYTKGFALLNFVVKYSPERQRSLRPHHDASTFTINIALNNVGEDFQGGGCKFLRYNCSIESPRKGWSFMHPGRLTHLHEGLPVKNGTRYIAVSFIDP
# UniProt Q6NZI2, sequence (Q6NZI2 whole entry): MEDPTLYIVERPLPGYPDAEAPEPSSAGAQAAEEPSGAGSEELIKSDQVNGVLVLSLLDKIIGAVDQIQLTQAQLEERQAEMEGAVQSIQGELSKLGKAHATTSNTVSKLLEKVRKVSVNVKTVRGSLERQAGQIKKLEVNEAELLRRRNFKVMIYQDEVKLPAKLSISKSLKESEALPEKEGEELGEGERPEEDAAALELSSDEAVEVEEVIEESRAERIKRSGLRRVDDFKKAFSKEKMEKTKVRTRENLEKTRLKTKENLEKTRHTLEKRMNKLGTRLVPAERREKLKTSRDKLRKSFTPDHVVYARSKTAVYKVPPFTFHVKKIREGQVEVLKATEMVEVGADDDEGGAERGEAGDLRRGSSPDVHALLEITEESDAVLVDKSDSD
# UniProt Q9H5V8, sequence (Q9H5V8 whole entry): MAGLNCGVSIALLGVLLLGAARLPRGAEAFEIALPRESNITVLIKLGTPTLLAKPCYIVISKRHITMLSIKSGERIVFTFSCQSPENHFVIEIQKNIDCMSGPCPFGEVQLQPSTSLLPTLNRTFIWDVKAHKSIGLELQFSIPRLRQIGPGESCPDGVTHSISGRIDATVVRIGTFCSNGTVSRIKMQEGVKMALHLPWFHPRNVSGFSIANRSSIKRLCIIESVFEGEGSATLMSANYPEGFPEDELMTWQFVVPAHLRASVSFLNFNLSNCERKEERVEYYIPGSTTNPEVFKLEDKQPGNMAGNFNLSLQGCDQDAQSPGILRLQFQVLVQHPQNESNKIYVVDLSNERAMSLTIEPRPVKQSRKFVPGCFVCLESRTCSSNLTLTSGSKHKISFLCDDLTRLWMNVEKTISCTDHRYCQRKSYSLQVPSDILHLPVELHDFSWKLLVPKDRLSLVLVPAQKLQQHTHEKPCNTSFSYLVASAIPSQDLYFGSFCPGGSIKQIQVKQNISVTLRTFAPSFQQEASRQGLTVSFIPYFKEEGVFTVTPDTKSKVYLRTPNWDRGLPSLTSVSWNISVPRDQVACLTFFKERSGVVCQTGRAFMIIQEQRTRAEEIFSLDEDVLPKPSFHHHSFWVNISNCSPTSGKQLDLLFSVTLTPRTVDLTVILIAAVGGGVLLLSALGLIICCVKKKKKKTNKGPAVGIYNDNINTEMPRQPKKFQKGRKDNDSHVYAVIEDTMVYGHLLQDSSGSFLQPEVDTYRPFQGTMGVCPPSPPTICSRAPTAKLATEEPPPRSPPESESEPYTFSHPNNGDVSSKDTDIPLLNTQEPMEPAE
# UniProt Q71U36, sequence (Q71U36 whole entry): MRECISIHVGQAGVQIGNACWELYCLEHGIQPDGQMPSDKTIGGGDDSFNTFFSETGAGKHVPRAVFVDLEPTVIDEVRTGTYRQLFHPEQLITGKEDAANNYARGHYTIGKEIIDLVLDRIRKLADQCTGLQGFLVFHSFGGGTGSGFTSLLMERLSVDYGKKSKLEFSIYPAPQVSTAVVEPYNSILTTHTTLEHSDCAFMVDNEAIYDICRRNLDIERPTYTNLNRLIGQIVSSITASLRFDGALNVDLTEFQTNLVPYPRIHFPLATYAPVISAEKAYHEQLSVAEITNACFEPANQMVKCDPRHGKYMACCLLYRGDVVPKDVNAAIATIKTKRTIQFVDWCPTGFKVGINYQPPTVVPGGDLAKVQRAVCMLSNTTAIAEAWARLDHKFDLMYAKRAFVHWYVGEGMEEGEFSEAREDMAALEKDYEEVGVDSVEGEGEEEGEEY
# UniProt Q5BJF2, sequence (Q5BJF2 whole entry): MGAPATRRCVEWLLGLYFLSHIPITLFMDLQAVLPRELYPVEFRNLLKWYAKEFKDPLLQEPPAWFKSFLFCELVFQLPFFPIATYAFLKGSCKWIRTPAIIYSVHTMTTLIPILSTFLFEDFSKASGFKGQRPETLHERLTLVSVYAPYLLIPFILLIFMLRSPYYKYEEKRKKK
# UniProt P60981, sequence (P60981 whole entry): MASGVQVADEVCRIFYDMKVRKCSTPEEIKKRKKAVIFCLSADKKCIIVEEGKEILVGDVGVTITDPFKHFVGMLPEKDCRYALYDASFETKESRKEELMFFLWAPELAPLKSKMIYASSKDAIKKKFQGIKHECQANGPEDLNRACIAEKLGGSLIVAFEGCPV
row,Target,lysine labeling ratio R10:1
1,UniProt P16144 (lysine site: K151),1.53 (active)
2,UniProt Q15046 (lysine site: K479),1.78 (active)
3,FN1 (lysine site: K2030) (UniProt P02751),0.807 (active)
4,CACNA2D1 (lysine site: K586) (UniProt P54289),2.9
5,TGFBR3 (lysine site: K672) (UniProt Q03167),0.83 (active)
6,DSTN (lysine site: K92) (UniProt P60981),2.43
7,UniProt Q6NZI2 (lysine site: K299),4.52
8,PAFAH1B1 (lysine site: K54) (UniProt P43034),3.44
9,UniProt Q15149 (lysine site: K1626),2.37
10,UniProt Q99653 (lysine site: K188),1.18 (active)
11,EHD1 (lysine site: K220) (UniProt Q9H4M9),4.05
12,UniProt Q99623 (lysine site: K218),2.79
13,PLXNB2 (lysine site: K1159) (UniProt O15031),1.75 (active)
14,PIEZO1 (lysine site: K2372) (UniProt Q92508),1.09 (active)
15,PABPC1 (lysine site: K512) (UniProt P11940),3.06
16,HSPA5 (lysine site: K164) (UniProt P11021),0.987 (active)
17,CDCP1 (lysine site: K396) (UniProt Q9H5V8),0.987 (active)
18,ECH1 (lysine site: K83) (UniProt Q13011),1.59 (active)
19,UniProt O95980 (lysine site: K747),1.22 (active)
20,LAMC1 (lysine site: K1258) (UniProt P11047),1.54 (active)

row,Target,lysine labeling ratio R10:1
1,TMEM97 (lysine site: K130) (UniProt Q5BJF2),3.33
2,UniProt P25705 (lysine site: K132),1.76 (active)
3,EPRS (lysine site: K435) (UniProt P07814),2.68
4,SPTBN1 (lysine site: K497) (UniProt Q01082),2.59
5,DCBLD2 (lysine site: K391) (UniProt Q96PD2),3.28
6,ATP2A2 (lysine site: K757) (UniProt P16615),1.36 (active)
7,ENG (lysine site: K402) (UniProt P17813),2.25
8,PLOD2 (lysine site: K412) (UniProt O00469),7.56
9,ITGAV (lysine site: K533) (UniProt P06756),1.58 (active)
10,VCL (lysine site: K778) (UniProt P18206),1.11 (active)
11,THBS1 (lysine site: K968) (UniProt P07996),1.48 (active)
12,ADAM15 (lysine site: K660) (UniProt Q13444),4.34
13,ITGA6 (lysine site: K144) (UniProt P23229),4.01
14,HNRNPA1 (lysine site: K350) (UniProt P09651),3.42
15,PTPRS (lysine site: K1001) (UniProt Q13332),4.13
16,ITGAV (lysine site: K718) (UniProt P06756),2.95
17,ROBO1 (lysine site: K297) (UniProt Q9Y6N7),3.3
18,FRAS1 (lysine site: K3278) (UniProt Q86XX4),2.1
19,TUBA1A (lysine site: K338) (UniProt Q71U36),2 (active)
20,UniProt O60245 (lysine site: K713),2.99
